In all, about 310,000 compounds went through this assay and about 14,000 (4.5%) showed an effect of 50% or more. The effect is printed as a negative number. The list comes from a sample in which strong results are over-represented; it also holds similar structures and randomly drawn compounds.
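Also: peak tail current of the secondary pulse compared with the same well before compound.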

In the experiment the target is human ether-à-go-go-related gene (hERG) potassium channel (human, UniProt Q12809). Briefly: primary screen, population patch clamp on CHO cells stably expressing hERG; higher = less effect of the substance.
Chain of human ether-à-go-go-related gene (hERG) potassium channel (Q12809 whole entry, looked up): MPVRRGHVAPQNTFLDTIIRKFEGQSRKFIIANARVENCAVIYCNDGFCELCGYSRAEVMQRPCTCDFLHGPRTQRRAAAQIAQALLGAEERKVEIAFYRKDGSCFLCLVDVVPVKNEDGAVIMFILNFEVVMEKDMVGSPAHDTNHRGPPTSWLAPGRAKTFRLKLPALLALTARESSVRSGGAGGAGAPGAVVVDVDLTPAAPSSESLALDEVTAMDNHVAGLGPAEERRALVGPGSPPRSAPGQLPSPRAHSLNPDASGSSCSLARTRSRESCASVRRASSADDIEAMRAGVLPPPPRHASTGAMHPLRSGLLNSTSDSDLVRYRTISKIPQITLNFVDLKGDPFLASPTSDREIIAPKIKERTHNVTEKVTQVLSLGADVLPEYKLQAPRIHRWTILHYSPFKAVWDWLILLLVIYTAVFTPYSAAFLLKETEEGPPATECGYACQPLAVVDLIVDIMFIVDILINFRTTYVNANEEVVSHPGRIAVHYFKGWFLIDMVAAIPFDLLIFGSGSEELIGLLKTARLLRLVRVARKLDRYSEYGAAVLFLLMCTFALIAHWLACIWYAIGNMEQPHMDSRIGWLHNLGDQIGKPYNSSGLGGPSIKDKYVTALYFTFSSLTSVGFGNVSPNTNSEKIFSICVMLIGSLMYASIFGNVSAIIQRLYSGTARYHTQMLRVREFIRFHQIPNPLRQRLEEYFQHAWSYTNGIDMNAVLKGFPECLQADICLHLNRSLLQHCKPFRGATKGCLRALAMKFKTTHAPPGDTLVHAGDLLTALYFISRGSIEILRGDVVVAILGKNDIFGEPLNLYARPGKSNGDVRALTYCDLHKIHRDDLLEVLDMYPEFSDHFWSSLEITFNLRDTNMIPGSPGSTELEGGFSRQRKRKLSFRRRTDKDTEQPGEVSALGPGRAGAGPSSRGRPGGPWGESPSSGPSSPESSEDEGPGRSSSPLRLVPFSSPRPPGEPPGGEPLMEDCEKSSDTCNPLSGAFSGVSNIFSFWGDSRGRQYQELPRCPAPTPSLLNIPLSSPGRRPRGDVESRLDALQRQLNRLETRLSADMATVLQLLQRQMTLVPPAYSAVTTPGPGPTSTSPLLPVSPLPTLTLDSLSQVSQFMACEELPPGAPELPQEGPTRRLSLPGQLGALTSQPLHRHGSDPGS
With `Brc1cc2c(cc1/C=N/Nc1nc(N3CCOCC3)nc(N3CCOCC3)n1)OCO2`, the “hERG current change (%, negative = inhibition) at 10uM” value is given as -5%. As to `Cc1ccc2oc(/N=C(\N)NC(=O)C(C)(C)C)nc2c1`, the “hERG current change (%, negative = inhibition) at 10uM” value came to 4.85%. Regarding `CCc1cc(=O)oc2cc(C)cc(OCC(=O)NC3CCN(Cc4ccccc4)CC3)c12`, the “hERG current change (%, negative = inhibition) at 10uM” value was -36%.

Regarding `COc1ccc(C2c3c(ccc4ccccc34)Oc3ncn4nc(-c5ccco5)nc4c32)cc1OC` (stereo not drawn), the “hERG current change (%, negative = inhibition) at 10uM” value is reported as -13.4%. Regarding `COc1ccc(C(=O)NC2CC2)cc1OC1CCN(Cc2cnn(C)c2C)CC1`, the “hERG current change (%, negative = inhibition) at 10uM” value is -27.2%. As to `CCOc1ccc(C2C(C#N)=C(N)N3C(=C2C#N)Sc2ccccc23)cc1` (stereo not drawn), the “hERG current change (%, negative = inhibition) at 10uM” value came out at 9.5%. Next, `Cc1cc(Br)ccc1OCCN1CCCC1.O=C(O)C(=O)O`: -36.8%; `O=C(Cn1cc(S(=O)(=O)N2CCN(c3ccccc3F)CC2)c2ccccc2c1=O)NCCCN1CCCCCC1`: -61.1%.

For the compound `O=C(CCn1ccc2cc(S(=O)(=O)N3CCCC3)ccc21)NCCc1ccccc1`, the “hERG current change (%, negative = inhibition) at 10uM” value is on record as -16.9%. In the case of `Clc1cccc(CSc2ccc(-c3cccnc3)nn2)c1` it was -67.3%; in that of `CNc1nnc(-c2ccc(N(C)C)cc2)s1`, 8.65%; in that of `Clc1ccccc1OCCCCN1CCCCC1`, -8.1%. For `CN(Cc1cccnc1)Cc1cn[nH]c1-c1ccc(-c2ccccc2)cc1`, the “hERG current change (%, negative = inhibition) at 10uM” value was -56.7%. In the case of `Cc1cc(F)ccc1S(=O)(=O)NCC(c1ccc2c(c1)OCO2)N1CCOCC1` (stereo not drawn), the “hERG current change (%, negative = inhibition) at 10uM” value is recorded as -16.8%. In the case of `O=C(O)CSc1nc(SCc2ccccc2Cl)nc2c1CCCC2` it was 15.4%; in that of `O=C(CCNC(=O)Cn1ccc2ccccc2c1=O)NCCCN1CCN(c2ccccc2F)CC1`, 10.1%; in that of `Cc1oc(-c2cccs2)nc1CN1CCN(CC(C)C)C(CCO)C1` (stereo not drawn), 5.96%. In the case of `OCC1(CCOc2ccccc2)CCN(Cc2ccc3c(c2)OCCO3)CC1`, the “hERG current change (%, negative = inhibition) at 10uM” value is -75.1%.

For `CCc1cccc(CC)c1C(OC(C)=O)c1cccnc1` (stereo not drawn), the “hERG current change (%, negative = inhibition) at 10uM” value was -0.238%. `CCNC(=O)CC1C(=O)N(c2cccc(C)c2)C(=O)N1CCC(C)C` (stereo not drawn): the “hERG current change (%, negative = inhibition) at 10uM” value is -75%. In the case of `CCNC(=S)NC1CC2CCCC(C1)N2Cc1ccc(C)cc1` (stereo not drawn) it was -48.1%; in that of `COc1ccc(-c2nc(CN3CCN(c4ncccn4)CC3)c(C)o2)cc1C`, -21.1%. Regarding `Cc1ccc2nc(N(CCCN(C)C)C(=O)CS(=O)(=O)c3ccccc3)sc2c1.Cl`, the “hERG current change (%, negative = inhibition) at 10uM” value was -22.7%. In the case of `COC(=O)/C(=C\C=C\c1ccccc1)NC(=O)c1ccccc1` it was 8.85%; in that of `CC(NC(=S)NC1CCCCC1)C(c1cccs1)N1CCOCC1` (stereo not drawn), -0.732%; in that of `CN(C)CCCN(C(=O)COc1ccc(Cl)cc1)c1nc2cc3c(cc2s1)OCCO3.Cl`, -55%. Take `O=C(c1ccc(COc2ccc(Cl)cc2Cl)o1)N1CCCC1`: the “hERG current change (%, negative = inhibition) at 10uM” value is given as -43.1%.

`COc1cc(OC)c(NS(=O)(=O)c2cn(C)cn2)cc1Cl`: the “hERG current change (%, negative = inhibition) at 10uM” value amounted to 5.67%. For `COc1ccc(N2CCN(C(=O)Cn3cnc4sc(C)c(S(=O)(=O)N5CCOCC5)c4c3=O)CC2)cc1`, the “hERG current change (%, negative = inhibition) at 10uM” value is reported as -20.7%. On to `CC(C)Oc1cccc(C(=O)NC(=S)Nc2ccccc2)c1`, for which the “hERG current change (%, negative = inhibition) at 10uM” value came to -7.26%.

Regarding `O=C(Nc1ccc(Cl)cc1C(F)(F)F)c1ccccc1`, the “hERG current change (%, negative = inhibition) at 10uM” value is 8.81%.

Take `Cc1oc(-c2cccc(Cl)c2)nc1CN1CCC(C(=O)N2CCN(c3ccccn3)CC2)CC1`: the “hERG current change (%, negative = inhibition) at 10uM” value was -68.5%. With `Cc1ccc(S(=O)(=O)NNC(=O)Cc2cccn2C)cc1`, the “hERG current change (%, negative = inhibition) at 10uM” value is listed as 11.2%. In the case of `O=C(CNCc1cccnc1)Nc1cc(C(F)(F)F)ccc1N1CCOCC1.O=C(O)C(=O)O` it was -67%. In the case of `COc1ccc(Oc2nnc(-c3ccc(C)cc3)c3ccccc23)cc1` it was 5.64%; in that of `COc1ccccc1C1CC(c2ccc(Cl)cc2)Nc2ncnn21` (stereo not drawn), -44.8%. Take `Cn1c(=O)[nH]c(=O)c2c1nc(SCCO)n2CCCc1ccccc1`: the “hERG current change (%, negative = inhibition) at 10uM” value is on record as -4.68%. `CSc1ncc(CN2CCN(C3CCCC3)C(CCO)C2)cn1` (stereo not drawn): the “hERG current change (%, negative = inhibition) at 10uM” value amounted to -0.478%. Next, `Br.Cc1ccc(C2=CSC3=NCCN23)cc1`: -4.96%; `O=C(Nc1nnc(-c2ccc(Cl)cc2)o1)Nc1ccccc1F`: 1.31%. Next, `O=C(NCc1ccco1)/C(=C\c1cccs1)NC(=O)c1cccs1`: 6.26%. Next, `CCc1cccc(OCC2Cn3c(nc4c3c(=O)n(C)c(=O)n4C)O2)c1` (stereo not drawn): 3.18%; `Cc1ccc(S(=O)(=O)N2CCCC2CNC(=O)C(=O)NC2CCCC2)cc1` (stereo not drawn): -40.3%; `COc1cccc(CCNC(=O)CC2C(=O)NCCN2CC(C)(C)C)c1` (stereo not drawn): 15.8%. `CCOC(=O)CNC(=O)c1sc2ncnc(N3CCc4ccccc4C3)c2c1C`: the “hERG current change (%, negative = inhibition) at 10uM” value is on record as -36.6%.
